Test results published in PubChem BioAssay (EPA / NIEHS).
Active and inactive are the calls of the source. Rule for the calls: active = hit-call score of the fitted dose curve at least 0.9, where 1 is the maximum; inactive = score below 0.9.

What was measured:
Details in all cases: mRNA level, 48 h; actives raise or lower the signal
[1] = read-out: NAD(P)H dehydrogenase [quinone] 1 (NQO1), NQO1 (gene 1728); experiment: LTEA_HepaRG_NQO1: Life Technologies and Expression Analysis (LTEA) Assay for NAD(P)H dehydrogenase [quinone] 1 (NQO1) using HepaRG (AID 2283526)
Method in brief: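 Transcript induction or suppression is quantified by qRT-PCR in human HepaRG liver cells dosed for 48 hours. Eight half-log concentrations topping at 100 uM are used, with 0.5% DMSO as vehicle and baseline.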

[2] = read-out: Nuclear factor erythroid 2-related factor 2 (Homo sapiens) (UniProt Q16236); experiment: LTEA_HepaRG_NFE2L2: Life Technologies and Expression Analysis (LTEA) Assay for Nuclear factor erythroid 2-related factor 2 (NFE2L2) Transcription Factor using HepaRG (AID 2283527)
Method in brief: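 NFE2L2 transcript level was read by qRT-PCR (housekeeping ACTB/GAPDH/POLR2A normalisation) after 48 h chemical treatment of HepaRG in serum-free induction medium. Duplicate 8-point half-log curves, top 100 uM, 0.5% DMSO vehicle; up- or down-regulation fitted against vehicle.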

[3] = read-out: succinate dehydrogenase complex iron sulfur subunit B (SDHB), SDHB (gene 6390); experiment: LTEA_HepaRG_SDHB: Life Technologies and Expression Analysis (LTEA) Assay for succinate dehydrogenase complex iron sulfur subunit B (SDHB) using HepaRG (AID 2283528)
Method in brief: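 Readout is SDHB transcript level by qRT-PCR, normalised to three housekeeping genes and fitted bidirectionally against 0.5% DMSO vehicle. Human HepaRG cells were treated for 48 h at up to 100 uM.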

[4] = read-out: Signal transducer and activator of transcription 3 (Homo sapiens) (UniProt P40763); experiment: LTEA_HepaRG_STAT3: Life Technologies and Expression Analysis (LTEA) Assay for Signal transducer and activator of transcription (STAT3) using HepaRG (AID 2283529)
Method in brief: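 STAT3 transcript quantified by qRT-PCR against three housekeeping genes (ACTB, GAPDH, POLR2A), fitted both directions relative to DMSO. HepaRG cultures exposed 48 h to eight half-log concentrations, top 100 uM, 0.5% DMSO, serum-free induction medium.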

[5] = read-out: solute carrier (SLCO1B1), SLCO1B1 (gene 10599); experiment: LTEA_HepaRG_SLCO1B1: Life Technologies and Expression Analysis (LTEA) Assay for solute carrier (SLCO1B1) using HepaRG (AID 2283530)
Method in brief: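 Human HepaRG cultures treated for 48 h with an eight-concentration half-log series topping at 100 uM; SLCO1B1 measured by qRT-PCR and fitted bidirectionally relative to DMSO.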

[6] = read-out: sulfotransferase 2A1 (SULT2A1), SULT2A1 (gene 6822); experiment: LTEA_HepaRG_SULT2A1: Life Technologies and Expression Analysis (LTEA) Assay for sulfotransferase 2A1 (SULT2A1) using HepaRG (AID 2283531)
Method in brief: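 Gene-expression endpoint in a human liver cell line: SULT2A1 mRNA change after 48 h chemical treatment, curves fitted in both directions relative to 0.5% DMSO vehicle. Concentrations spanned eight half-log steps from 100 uM.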

[7] = read-out: Transforming Growth Factor (TGFA), TGFA (gene 7039); experiment: LTEA_HepaRG_TGFA: Life Technologies and Expression Analysis (LTEA) Assay for Transforming Growth Factor (TGFA) using HepaRG (AID 2283532)
Method in brief: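 TGFA transcript quantified by qRT-PCR (Fluidigm arrays) against three housekeeping genes, after 48 hours chemical treatment of HepaRG cells. Top concentration 100 uM with half-log dilutions, 8 points, duplicates, 0.5% DMSO.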

[8] = read-out: Transforming Growth Factor (TGFB1), TGFB1 (gene 7040); experiment: LTEA_HepaRG_TGFB1: Life Technologies and Expression Analysis (LTEA) Assay for Transforming Growth Factor (TGFB1) Transporter using HepaRG (AID 2283533)
Method in brief: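 Eight-point concentration-response (max 100 uM, half-log) in HepaRG under serum-free induction conditions, 48 h. TGFB1 mRNA by qRT-PCR, housekeeping-normalized.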

[9] = read-out: TIMP1, TIMP1 (gene 7076); experiment: LTEA_HepaRG_TIMP1: Life Technologies and Expression Analysis (LTEA) Assay for TIMP1 using HepaRG (AID 2283534)
Method in brief: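 TIMP1 induction or repression in HepaRG cells after 48 h chemical exposure (eight concentrations, highest 100 uM), assessed by normalized qRT-PCR with bidirectional fitting to DMSO controls.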

[10] = read-out: Tumor necrosis factor receptor 1 (TNFRSF1A), TNFRSF1A (gene 7132); experiment: LTEA_HepaRG_TNFRSF1A: Life Technologies and Expression Analysis (LTEA) Assay for Tumor necrosis factor receptor 1 (TNFRSF1A) using HepaRG (AID 2283535)
Method in brief: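 Assay uses 48 h chemical treatment of differentiated HepaRG monolayers, tested in duplicate at eight concentrations from 100 uM downward in 0.5% DMSO. mRNA is normalized to ACTB, GAPDH and POLR2A, with induction or suppression fitted relative to vehicle.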

Measured: AC50

Signal transducer and activator of transcription 3 (Homo sapiens), sequence (P40763 whole entry, looked up): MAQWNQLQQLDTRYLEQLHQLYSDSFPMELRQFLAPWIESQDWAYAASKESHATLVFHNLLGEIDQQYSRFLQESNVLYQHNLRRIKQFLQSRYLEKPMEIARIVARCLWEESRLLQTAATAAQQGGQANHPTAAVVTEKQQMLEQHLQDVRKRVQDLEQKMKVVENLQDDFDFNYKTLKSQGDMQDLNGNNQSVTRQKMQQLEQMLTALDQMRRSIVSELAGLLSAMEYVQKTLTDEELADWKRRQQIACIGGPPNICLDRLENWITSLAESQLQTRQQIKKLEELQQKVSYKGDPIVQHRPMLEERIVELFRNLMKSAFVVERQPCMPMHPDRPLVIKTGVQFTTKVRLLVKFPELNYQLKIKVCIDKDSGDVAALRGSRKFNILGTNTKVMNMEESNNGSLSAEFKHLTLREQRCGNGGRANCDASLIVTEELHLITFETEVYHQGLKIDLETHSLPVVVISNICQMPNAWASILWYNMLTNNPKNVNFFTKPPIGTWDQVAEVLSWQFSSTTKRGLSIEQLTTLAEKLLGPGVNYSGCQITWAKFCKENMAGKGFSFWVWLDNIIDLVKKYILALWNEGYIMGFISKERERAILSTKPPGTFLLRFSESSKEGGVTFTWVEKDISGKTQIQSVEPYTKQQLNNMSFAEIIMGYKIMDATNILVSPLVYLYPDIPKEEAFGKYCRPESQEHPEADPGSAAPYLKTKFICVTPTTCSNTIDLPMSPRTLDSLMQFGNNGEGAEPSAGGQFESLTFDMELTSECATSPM
Nuclear factor erythroid 2-related factor 2 (Homo sapiens), sequence (Q16236 whole entry, looked up): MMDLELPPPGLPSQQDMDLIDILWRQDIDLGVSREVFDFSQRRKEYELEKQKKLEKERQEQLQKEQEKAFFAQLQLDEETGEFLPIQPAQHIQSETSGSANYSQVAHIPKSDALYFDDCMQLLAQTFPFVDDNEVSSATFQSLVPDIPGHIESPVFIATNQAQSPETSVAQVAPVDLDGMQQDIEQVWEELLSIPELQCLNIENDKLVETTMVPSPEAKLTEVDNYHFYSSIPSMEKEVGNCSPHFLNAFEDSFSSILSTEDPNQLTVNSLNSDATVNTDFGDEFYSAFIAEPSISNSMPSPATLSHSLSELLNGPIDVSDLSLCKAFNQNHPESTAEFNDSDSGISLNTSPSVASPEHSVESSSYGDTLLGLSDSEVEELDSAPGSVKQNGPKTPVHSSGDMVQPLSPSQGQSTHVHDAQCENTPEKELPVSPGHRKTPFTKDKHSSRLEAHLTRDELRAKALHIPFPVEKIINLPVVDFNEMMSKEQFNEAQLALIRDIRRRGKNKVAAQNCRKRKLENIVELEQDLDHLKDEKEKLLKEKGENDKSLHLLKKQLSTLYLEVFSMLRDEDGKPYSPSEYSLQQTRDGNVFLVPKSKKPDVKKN

Nn1cnnc1
inactive: all assays above

CCCCCCCCCc1ccc(O)cc1
inactive: all assays above

CCCN(CCC)N=O
inactive: all assays above

CO/C=C(/C(=O)OC)c1ccccc1COc1cccc(C(F)(F)F)n1
active: [2] 21.6 µM | [4] 3.4 µM | [5] 8.29 µM | [6] 21.5 µM | [7] 10.6 µM | [9] 26.8 µM | [10] 4.97 µM
inactive: [1] | [3] | [8]

COc1ccc(O)c(C(C)(C)C)c1
not listed: [10]
inactive: all other assays above

CC(c1ccc(O)cc1)(c1ccc(O)cc1)c1ccc(O)cc1
active: [2] 73.9 µM | [3] 50 µM | [4] 90.9 µM | [6] 84 µM | [9] 85.3 µM
inactive: [1] | [5] | [7] | [8] | [10]

Cc1cc2c3c(c1)C(c1ccccc1)=N[C@@H](NC(=O)c1ccncc1)C(=O)N3CC2
active: [2] 50 µM
inactive: all other assays above

O=C(NC(=O)c1cc(F)c(F)cc1Cl)Nc1cc(F)ccc1N1CCC(C(=O)O)CC1
inactive: all assays above

c1ccc(-c2ccccc2)cc1
inactive: all assays above

ClC(Cl)=C(c1ccc(Cl)cc1)c1ccc(Cl)cc1
active: [6] 12 µM
inactive: all other assays above

ClC1=C(Cl)[C@]2(Cl)[C@@H]3[C@@H]4C[C@@H]([C@H]5O[C@@H]45)[C@@H]3[C@@]1(Cl)C2(Cl)Cl
active: [2] 0.0292 µM | [4] 0.0319 µM
not listed: [7]
inactive: all other assays above

O=C(NC(=O)c1c(F)cccc1F)Nc1cc(Cl)c(OC(F)(F)C(F)F)c(Cl)c1
active: [4] 9.92 µM
not listed: [7]
inactive: all other assays above

Cc1cc(-c2ccc(N)c(C)c2)ccc1N
inactive: all assays above

NS(=O)(=O)C(F)(F)C(F)(F)C(F)(F)C(F)(F)C(F)(F)C(F)(F)C(F)(F)C(F)(F)F
active: [1] 12.8 µM | [2] 2.76 µM | [3] 4.97 µM | [4] 15.2 µM | [5] 9.33 µM | [6] 13.1 µM | [8] 39.4 µM | [9] 12.4 µM | [10] 29.4 µM

CCOCCOC(C)=O
inactive: all assays above

Cc1cccc(C)c1N
inactive: all assays above

CCCCCCCCOC(=O)c1ccccc1C(=O)OCCCCCCCC
inactive: all assays above

CC(C)(O)C(=O)Nc1ccc([N+](=O)[O-])c(C(F)(F)F)c1
active: [1] 0.0268 µM | [5] 0.0191 µM | [7] 0.0264 µM
inactive: all other assays above

CC1=C2C[C@H]3[C@@H](CC=C4C[C@@H](O)CC[C@@]43C)[C@@H]2CC[C@]12O[C@@H]1C[C@H](C)CN[C@H]1[C@H]2C
inactive: all assays above

CC#Cc1cc(C)nc(Nc2ccccc2)n1
active: [2] 30.2 µM | [4] 6.11 µM | [5] 29.2 µM | [6] 5.75 µM
inactive: all other assays above

Clc1ccc(C(Cl)(Cl)Cl)cc1
inactive: all assays above

Clc1ccc(C(c2ccccc2Cl)C(Cl)(Cl)Cl)cc1 (configuration not stated)
not listed: [7]
inactive: all other assays above

C[C@]12CCC(=O)C=C1CC[C@@H]1[C@@H]2CC[C@@]2(C)[C@H]1CC[C@]2(C)O
active: [8] 45.8 µM | [10] 45.8 µM
inactive: all other assays above

CCCCCCOC(=O)c1ccccc1C(=O)OCCCCCC
inactive: all assays above

CCNc1nc(NC(C)C)nc(SC)n1
not listed: [7]
inactive: all other assays above

O=C(N[C@H]1CN2CCC1CC2)c1cc2ccoc2cn1
not listed: [7]
inactive: all other assays above

Oc1c(Cl)c(Cl)c(Cl)c(Cl)c1Cl
active: [1] 6.48 µM | [3] 2.04 µM | [4] 1.19 µM | [5] 3.96 µM | [6] 4.65 µM | [7] 12.3 µM | [8] 5.06 µM | [9] 14.9 µM | [10] 5.95 µM
inactive: [2]

Cc1ccccc1[N+](=O)[O-]
inactive: all assays above

ClC1=C(Cl)[C@]2(Cl)[C@@H]3[C@@H](Cl)[C@H]4O[C@H]4[C@@H]3C1(Cl)C2(Cl)Cl
inactive: all assays above

C1CC2OC2CC1C1CO1 (configuration not stated)
not listed: [7]
inactive: all other assays above

ClC1=C(Cl)[C@]2(Cl)[C@@H]3[C@H]4C[C@H]([C@@H]5O[C@H]45)[C@@H]3[C@@]1(Cl)C2(Cl)Cl
active: [5] 13.8 µM
inactive: all other assays above
